# PubChem BioAssay (Tox21)
# Active and inactive are the calls of the source. Entries that show only a call come without a potency. Calls follow the shape of the dose curve; as a rule, active = well fitted curve in the direction sought with a large enough effect in the repeat runs; inconclusive = weak or mixed curves; inactive = flat fitted curve, though single readings scatter.
# Assay: qHTS assay to test for compound auto fluorescence at 460 nm (blue) in HEK293 cell free culture (AID 720681)
# Details: cell-free medium, autofluorescence 405/460 nm (blue); series mostly up to 91.3 µM
# Method in brief: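 Test compounds were pinned into cell-free culture medium (DMEM with 10% FBS) and fluorescence was read directly at Ex/Em 405/460 nm. Signals were expressed as fluorescence equivalents of triamterene, with DMSO vehicle as control.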
row,Structure (SMILES),Potency
1,C=C(C)C(=O)OCC(CC)(COC(=O)C(=C)C)COC(=O)C(=C)C,inactive
2,Clc1ccc(Cl)c(Cl)c1Cl,inactive
3,C=C1C2CCC(C2)C1(C)C (centres undefined),inactive
4,CC(C)(C)C1CCC(O)CC1 (centres undefined),inactive
5,Cc1ccc(N)c(S(=O)(=O)O)c1,inactive
6,O=c1c(-c2ccc(O)cc2)coc2cc(O)ccc12,inactive
7,COCC(C)O (centres undefined),inactive
8,CC1CC(OC(=O)c2ccccc2O)CC(C)(C)C1 (centres undefined),inactive
9,CCOC(=O)/C=C\C(=O)OCC,inactive
10,CCCCCCCCCCCCOCC1CO1 (centres undefined),inactive
11,C[C@@H]1O[C@@H](OC[C@H]2O[C@@H](Oc3c(-c4ccc(O)c(O)c4)oc4cc(O)cc(O)c4c3=O)[C@H](O)[C@@H](O)[C@@H]2O)[C@H](O)[C@H](O)[C@H]1O,inactive

# Assay: qHTS assay to test for compound auto fluorescence at 535 nm (green) in HEK293 cell free culture (AID 720682)
# Details: cell-free medium, green autofluorescence 485/535 nm; series mostly up to 91.3 µM
# Method in brief: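 Steps: dispense DMEM/10% FBS into empty wells; pin in compound or DMSO; measure fluorescence at 485/535 nm. Values are fluorescein equivalents.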
row,Structure (SMILES),outcome
1,Cc1cc(O)cc(C)c1Cl,inactive
2,COCC(=O)O,inactive
3,O=Nc1ccc(O)cc1,inactive
4,Oc1ccc(OCc2ccccc2)cc1,inactive
5,CC(C)Cc1ccccc1,inactive
6,CN(C)c1cccc(O)c1,inactive
7,CCOC(=O)C1OC1c1ccccc1 (centres undefined),inactive
8,Cc1cc(NS(=O)(=O)c2ccc(N)cc2)no1,inactive
9,CC1COc2ccccc2N1C(=O)C(Cl)Cl (centres undefined),inactive
10,CCc1ccc(O)cc1,inactive
11,OC1CCCC1,inactive
12,CCCCNC(N)=O,inactive
13,CS(=O)(=O)c1ccc([C@@H](O)[C@@H](CO)NC(=O)C(Cl)Cl)cc1,inactive
14,Clc1cc(Cl)c(Cl)cc1Cl,inactive
15,CC(C)(C)C(=O)C1C(=O)c2ccccc2C1=O,inactive
16,CC(=O)Nc1ccc(C(=O)O)cc1,inactive
17,CCCCCCCCCCCCN,inactive
18,CCCCC(CC)COC(C)=O (centres undefined),inactive
19,CCCCCC/C=C/CCCCCCCC(=O)O,inactive
20,O=C1O[C@H](CO)[C@@H](O)[C@H](O)[C@H]1O,inactive

row,Structure (SMILES),outcome
1,O=C1N=C(O)CN1/N=C/c1ccc(-c2ccc([N+](=O)[O-])cc2)o1,inactive
2,Nc1cc(-c2ccncc2)c[nH]c1=O,inactive
3,OCC1CCCO1 (centres undefined),inactive
4,C[C@@H](O)[C@H]1C(=O)N2C(C(=O)O)=C(S[C@@H]3CN[C@H](C(=O)N(C)C)C3)[C@H](C)[C@H]12,inactive
5,CCCCCCCCCCC=CC1CC(=O)OC1=O (centres undefined),inactive
6,COC(=O)Nc1nc2ccc(Sc3ccccc3)cc2[nH]1,inactive
7,OCCOCCOCCOCCO,inactive
8,O=C(O)c1ccc([N+](=O)[O-])cc1,inactive
9,C=C(C)C(=O)OCC(CC)(COC(=O)C(=C)C)COC(=O)C(=C)C,inactive
10,Clc1ccc(Cl)c(Cl)c1Cl,inactive
11,C=C1C2CCC(C2)C1(C)C (centres undefined),inactive
12,CC(C)(C)C1CCC(O)CC1 (centres undefined),inactive
13,Cc1ccc(N)c(S(=O)(=O)O)c1,inactive
14,O=c1c(-c2ccc(O)cc2)coc2cc(O)ccc12,inactive
15,COCC(C)O (centres undefined),inactive
16,CC1CC(OC(=O)c2ccccc2O)CC(C)(C)C1 (centres undefined),inactive
17,CCOC(=O)/C=C\C(=O)OCC,inactive
18,CCCCCCCCCCCCOCC1CO1 (centres undefined),inactive
19,C[C@@H]1O[C@@H](OC[C@H]2O[C@@H](Oc3c(-c4ccc(O)c(O)c4)oc4cc(O)cc(O)c4c3=O)[C@H](O)[C@@H](O)[C@@H]2O)[C@H](O)[C@H](O)[C@H]1O,inactive

# Assay: qHTS assay to test for compound auto fluorescence at 590 nm (red) in HEK293 cell free culture (AID 720683)
# Details: cell-free medium autofluorescence, Ex540/Em590 red; series mostly up to 91.3 µM
# Method in brief: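 Tox21 10K library compounds were pinned into cell-free DMEM with 10% FBS and fluorescence was read at excitation 540 nm. Activity is expressed as Rose Bengal sodium equivalency.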
row,Structure (SMILES),outcome
1,Cc1cc(O)cc(C)c1Cl,inactive
2,COCC(=O)O,inactive
3,O=Nc1ccc(O)cc1,inactive
4,Oc1ccc(OCc2ccccc2)cc1,inactive
5,CC(C)Cc1ccccc1,inactive
6,CN(C)c1cccc(O)c1,inactive
7,CCOC(=O)C1OC1c1ccccc1 (centres undefined),inactive
8,Cc1cc(NS(=O)(=O)c2ccc(N)cc2)no1,inactive
9,CC1COc2ccccc2N1C(=O)C(Cl)Cl (centres undefined),inactive
10,CCc1ccc(O)cc1,inactive
11,OC1CCCC1,inactive
12,CCCCNC(N)=O,inactive
13,CS(=O)(=O)c1ccc([C@@H](O)[C@@H](CO)NC(=O)C(Cl)Cl)cc1,inactive
14,Clc1cc(Cl)c(Cl)cc1Cl,inactive
15,CC(C)(C)C(=O)C1C(=O)c2ccccc2C1=O,inactive
16,CC(=O)Nc1ccc(C(=O)O)cc1,inactive
17,CCCCCCCCCCCCN,inactive
18,CCCCC(CC)COC(C)=O (centres undefined),inactive
19,CCCCCC/C=C/CCCCCCCC(=O)O,inactive
20,O=C1O[C@H](CO)[C@@H](O)[C@H](O)[C@H]1O,inactive

row,Structure (SMILES),outcome
1,O=C1N=C(O)CN1/N=C/c1ccc(-c2ccc([N+](=O)[O-])cc2)o1,inactive
2,Nc1cc(-c2ccncc2)c[nH]c1=O,inactive
3,OCC1CCCO1 (centres undefined),inactive
4,C[C@@H](O)[C@H]1C(=O)N2C(C(=O)O)=C(S[C@@H]3CN[C@H](C(=O)N(C)C)C3)[C@H](C)[C@H]12,inactive
5,CCCCCCCCCCC=CC1CC(=O)OC1=O (centres undefined),inactive
6,COC(=O)Nc1nc2ccc(Sc3ccccc3)cc2[nH]1,inactive
7,OCCOCCOCCOCCO,inactive
8,O=C(O)c1ccc([N+](=O)[O-])cc1,inactive
9,C=C(C)C(=O)OCC(CC)(COC(=O)C(=C)C)COC(=O)C(=C)C,inactive
10,Clc1ccc(Cl)c(Cl)c1Cl,inactive
11,C=C1C2CCC(C2)C1(C)C (centres undefined),inactive
12,CC(C)(C)C1CCC(O)CC1 (centres undefined),inactive
13,Cc1ccc(N)c(S(=O)(=O)O)c1,inactive
14,O=c1c(-c2ccc(O)cc2)coc2cc(O)ccc12,inactive
15,COCC(C)O (centres undefined),inactive
16,CC1CC(OC(=O)c2ccccc2O)CC(C)(C)C1 (centres undefined),inactive
17,CCOC(=O)/C=C\C(=O)OCC,inactive
18,CCCCCCCCCCCCOCC1CO1 (centres undefined),inactive
19,C[C@@H]1O[C@@H](OC[C@H]2O[C@@H](Oc3c(-c4ccc(O)c(O)c4)oc4cc(O)cc(O)c4c3=O)[C@H](O)[C@@H](O)[C@@H]2O)[C@H](O)[C@H](O)[C@H]1O,inactive
